Source: PubChem BioAssay (NCI)
This is part of a sample that, as a whole, favours compounds with a hit. Of some 83,000 tested, about 20% had one in any assay.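 Cells were grown in 96-well plates and exposed to the test compound at a single concentration for 48 hours; results are reported as percent growth, with values below 10 considered active.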 Unmarked numbers belong to inactive results. The source made the active and inactive calls.

System: EKVX NSCLC
Experiment: NCI-60 one-dose screen, 48 h (100 = growth as untreated, 0 = no growth, -100 = all killed)
Details: 10 µM unless noted
Description: Growth inhibition of the EKVX human Non-Small Cell Lung tumor cell line is measured as a screen for anti-cancer activity. Cells are grown in 96 well plates and exposed to the test compound for 48 hours. Compounds are tested at a single concentration, which is 10^-5 M for most compounds. The reported endpoint is percent growth (GI% or GIPRCNT), where numbers from 0 - 100% represent growth inhibition, and numbers from -100% - 0 represent cell death. For example, a value of 40 represents 60% growth inhibition. A value of 0 means no net growth occurred over the course of the experiment. A value of -40 indicates 40% of cells at the beginning of the experiment died by the end of the experiment. A value of -100 means all cells are dead at the end of the experiment.
NCI-60 Human Tumor Cell Lines Screen was performed using the standard one-dose NCI protocol, which is described in more detail at https://dtp.cancer.gov/discovery_development/nci-60/default.htm.
Compounds with GIPRCNT values below 10 were considered active. Activity score was based on GIPRCNT using the following formula: […]
Score is 0 for GIPRCNT values of 100 or above, 50 for GIPRCNT values of 0, and 100 for GIPRCNT values of -100.

| Compound | growth |
| --- | --- |
| O=C1CCC(c2c(O)cc(O)c3c(=O)c(O)c(-c4ccc(O)c(O)c4)oc23)N1 (stereo not given) | 106% |
| CC(C)CNCC(=O)Nc1ccc(Cc2ccc(NC(=O)CNCC(C)C)cc2)cc1 | 67.9% |
| CCOc1ccc(NC2=C(Cl)C(=O)c3ccccc3C2=O)cc1 | 87.2% |
| COc1cc(C(=O)C[n+]2ccccc2)ccc1OC(C)=O | 100% |
| O=C(NCCNc1nccc(-c2c(-c3cccc(O)c3)nc3sccn23)n1)Nc1cccc(C(F)(F)F)c1 | 91.2% |
| Nc1nccc(=S)[nH]1 | 101% |
| O=c1[nH]ccc2nc(N3CCC(O)CC3)nc(Nc3cccc(C(F)(F)F)c3)c12 | 83% |
| CCCc1nn2c(CCC(=O)c3nc4ccc([N+](=O)[O-])cc4[nH]3)nnc2s1 | 95.6% |
| COc1ccc(-c2ccc(NC(=O)Nc3cccc(C(F)(F)F)c3)c(C)n2)cc1 | 41.4% |
| CC(=O)c1cc2c(c(O)c1C)C(=O)C(=O)c1c(O)cccc1-2 | -42.3% (active) |
| COc1ccccc1S(=O)(=O)Nc1ccc2c3c(cc(-c4ccoc4)nc13)C(=O)N2C | 66.4% |
| OC(COc1ccccc1Cl)CN1CCN(c2ccc(Cl)cc2)CC1 (stereo not given) | 106% |
| COc1cc(/C=C/C(=O)c2ccc(Oc3ncnc4ccccc34)cc2)cc(OC)c1OC | 87% |
| COc1ccc2c(-c3ccc(F)cc3)c(C#N)c(=NC(C)=O)oc2c1 | 62.8% |
| c1nc(SC2=NCCN2)c2[nH]cnc2n1 | 88.7% |
| Cc1nccc2c3ccc(OCc4cn(Cc5ccc(Br)cc5)nn4)cc3n(CCCc3ccccc3)c12 | 85.5% |
| Fc1ccc(Nc2ncnc3ccc(-c4cn[nH]c4)cc23)cc1Cl | 22.4% |
| NC(=O)C1=C[C@H]2[C@H]3C=C[C@@]2(O)C(=O)O[C@@H]3O1 | 63.2% |
| Cc1ccc(-c2nc3c(N=Nc4ccc(S(N)(=O)=O)cc4)c(N)nn3c(N)c2C#N)cc1 | 69.8% |
| CC(C)Cn1cnc2c3ccccc3nc(NCn3nc(-c4cc(Cl)cc(Cl)c4Cl)oc3=S)c21 | 89.1% |

| Compound | growth |
| --- | --- |
| O=C(Nc1ccc(Cl)c(Cl)c1)Nc1ccc(Cl)c([N+](=O)[O-])c1 | 4.27% (active) |
| OCc1cn(-c2ccc(Cl)cc2)nc1-c1ccc(O)cc1 | 89.7% |
| COc1ccc(/C=C2\CS(=O)(=O)C/C(=C\c3ccc(OC)cc3)C2=O)cc1 | 11.4% |
| O=C1CN(CCN2CC(=O)NC(=O)C2)CC(=O)N1 | 84.4% |
| CCN(CC)CC(=O)Nc1c(C)cccc1C | 85.2% |
| OCc1cnccc1NC12CC3CC(CC(C3)C1)C2 | 103% |
| CC12CCC3C(CCC4CC(O)CCC43C)C1C/C(=C/O)C(=O)O2 (stereo not given) | 104% |
| C=C(C)[C@@H]1C/C=C(\COC(=O)[C@H](OC(C)=O)C(NC(=O)c2ccccc2)c2ccccc2)CC[C@H]2O[C@]2(C)CC/C=C(\C)CC1 (stereo not given in full) | 64.5% [5 µM] |
| Cc1ccc2c(c1)Nc1ccc(C)cc1C2(C)C | 87.8% |
| COc1ccc2c(c1)OC(N)=C(C#N)C2c1ccc(F)cc1 (stereo not given) | 44.8% |
| COc1ccc(/C=C/C(=O)c2ccc(Oc3ncnc4ccccc34)cc2)cc1OC | 77.7% |
| CC1(C)N=C(N)N=C(N)N1c1ccc(OCC(=O)Nc2ccccc2)c(Cl)c1 | 48.9% |
| CCCC(=O)Oc1ccc(/C(=C(\C)c2ccc(Cl)cc2)c2ccc(OCCN(CC)CC)cc2)cc1 | 12% |
| COc1ccc(NC(=O)COCCOCCNC[C@@H]2C(=O)O[C@H]3[C@H]2CC/C(COC(=O)OC/C2=C/CC[C@@]4(C)O[C@H]4[C@H]4OC(=O)[C@@H](CN(C)C)[C@@H]4CC2)=C\CC[C@@]2(C)O[C@@H]32)c(O)c1C(N)=O | 81.5% |
| Cc1cn(C2CC(N=[N+]=[N-])C(COP(=O)(O)OP(=O)(O)OP(=O)(O)O)O2)c(=O)[nH]c1=O (stereo not given) | 116% |
| C=C1C(=O)O[C@H]2[C@H]1CC/C(COC(=O)c1ccc(Br)cc1)=C\CC[C@@]1(C)O[C@@H]21 | -41.3% (active) |
| O=C(CSc1nnc(-c2cc3c([nH]c4ccccc43)c(-c3cccc(O)c3)n2)n1-c1ccccc1)c1ccccc1 | 69.3% |
| COC(=O)c1ccc2c(c1)Oc1ccc(Cl)cc1-c1cc(C)nn1-2 | 66.9% |
| COc1ccc(C(=O)NC(=O)Nc2ccc3c(c2)NC(=O)/C3=C\c2[nH]c(C)c(C(=O)O)c2C)cc1 | 81.7% |
| COc1cc(-c2nc3ccccc3s2)ccc1OCc1nc2n(n1)S(=O)(=O)c1ccccc1N2C | 53.6% |
